We go through 1 sequence from publication PMC7862700, “An all-to-all approach to the identification of sequence-specific readers for epigenetic DNA modifications on cytosine”.

Assay in all cases: DAPPL (digital affinity profiling via proximity ligation, sequencing); 10 mM Tris-HCl pH 7.5, 50 mM NaCl, 1 mM DTT, 4% glycerol, room temperature, 30 min; GST-TFs on glutathione beads, 16-mer random dsDNA library, 0.1% formaldehyde crosslink after washing; high values mean tight binding
One assay has as its target T1, FLI1 (Homo sapiens, UniProt Q01543 1-452).
T1 sequence: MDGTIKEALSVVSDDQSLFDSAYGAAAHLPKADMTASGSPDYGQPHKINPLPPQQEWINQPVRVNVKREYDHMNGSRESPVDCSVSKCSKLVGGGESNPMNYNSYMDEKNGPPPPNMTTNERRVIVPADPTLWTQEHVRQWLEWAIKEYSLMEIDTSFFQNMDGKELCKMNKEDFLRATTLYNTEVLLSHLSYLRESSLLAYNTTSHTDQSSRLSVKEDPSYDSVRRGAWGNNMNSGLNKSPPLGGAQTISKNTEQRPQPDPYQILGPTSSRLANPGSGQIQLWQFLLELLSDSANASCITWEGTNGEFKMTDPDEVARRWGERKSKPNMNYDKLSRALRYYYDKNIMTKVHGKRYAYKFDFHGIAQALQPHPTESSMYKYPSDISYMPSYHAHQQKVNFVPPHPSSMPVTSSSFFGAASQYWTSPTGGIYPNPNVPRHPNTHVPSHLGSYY
Conditions: protein: recombinant; tags: N-terminal GST; dsDNA, one strand shown. The method in brief: (§1)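 Binding signal is given per hexamer as its read frequency for a factor divided by its frequency in the tag-only sample. GST-fused human transcription factors were expressed in yeast, captured on glutathione beads, barcoded with DNA and pooled with that sample, then incubated with 200 nmole of a 16-mer random double-stranded DNA library in Tris/NaCl/DTT/glycerol buffer for 30 min at room temperature. The pools were then washed, crosslinked, proximity-ligated, amplified by PCR and sequenced on an Illumina NextSeq500.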

A further assay concerns the target T2, ELK1 (Homo sapiens, UniProt P19419 1-428).
T2 sequence: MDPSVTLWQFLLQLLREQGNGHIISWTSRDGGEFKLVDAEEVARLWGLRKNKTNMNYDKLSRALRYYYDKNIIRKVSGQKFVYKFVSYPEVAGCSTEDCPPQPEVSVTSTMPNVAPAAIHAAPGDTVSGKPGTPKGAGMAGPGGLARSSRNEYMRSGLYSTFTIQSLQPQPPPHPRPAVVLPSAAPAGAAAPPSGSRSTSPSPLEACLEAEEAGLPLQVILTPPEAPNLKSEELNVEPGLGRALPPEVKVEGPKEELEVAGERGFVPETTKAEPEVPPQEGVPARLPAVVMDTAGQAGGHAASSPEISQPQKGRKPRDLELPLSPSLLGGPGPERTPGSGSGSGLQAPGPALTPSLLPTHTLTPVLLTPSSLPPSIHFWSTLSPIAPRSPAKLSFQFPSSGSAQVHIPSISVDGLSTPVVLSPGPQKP
Conditions: protein: recombinant; tags: N-terminal GST; dsDNA, one strand shown. The method in brief: as §1

A further assay has as its target T3, GABPA (Homo sapiens, UniProt Q06546 1-454).
T3 sequence: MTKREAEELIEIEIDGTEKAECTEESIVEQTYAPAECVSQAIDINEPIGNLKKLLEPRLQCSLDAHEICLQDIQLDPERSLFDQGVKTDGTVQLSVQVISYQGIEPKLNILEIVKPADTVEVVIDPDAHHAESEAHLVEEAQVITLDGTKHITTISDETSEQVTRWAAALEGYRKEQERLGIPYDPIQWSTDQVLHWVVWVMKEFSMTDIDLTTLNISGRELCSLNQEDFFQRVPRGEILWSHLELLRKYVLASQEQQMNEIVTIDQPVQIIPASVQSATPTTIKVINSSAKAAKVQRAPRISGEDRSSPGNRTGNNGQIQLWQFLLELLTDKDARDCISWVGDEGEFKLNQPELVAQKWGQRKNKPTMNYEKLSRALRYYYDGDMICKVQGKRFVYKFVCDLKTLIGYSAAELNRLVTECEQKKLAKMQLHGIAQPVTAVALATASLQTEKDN
Conditions: protein: recombinant; tags: N-terminal GST; dsDNA, one strand shown. The gist of the method: as §1

For the next assay, the target named is T4, ERG (Homo sapiens, UniProt P11308 1-479).
T4 sequence: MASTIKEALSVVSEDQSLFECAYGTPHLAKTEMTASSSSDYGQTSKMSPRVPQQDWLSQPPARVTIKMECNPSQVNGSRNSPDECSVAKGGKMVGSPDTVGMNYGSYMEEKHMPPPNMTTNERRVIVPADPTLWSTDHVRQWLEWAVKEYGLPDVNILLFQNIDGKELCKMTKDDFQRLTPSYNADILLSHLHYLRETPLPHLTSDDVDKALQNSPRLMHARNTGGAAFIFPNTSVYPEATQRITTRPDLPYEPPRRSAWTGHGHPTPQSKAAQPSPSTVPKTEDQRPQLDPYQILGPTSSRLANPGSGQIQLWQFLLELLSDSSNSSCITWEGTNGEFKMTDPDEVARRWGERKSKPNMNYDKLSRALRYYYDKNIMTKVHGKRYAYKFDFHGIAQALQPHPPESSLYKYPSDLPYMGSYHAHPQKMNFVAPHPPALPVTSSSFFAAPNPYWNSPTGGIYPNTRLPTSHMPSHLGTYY
The following applies: protein: recombinant; tags: N-terminal GST; dsDNA, one strand shown. The method in brief:
as §1

Another assay addresses ELF1 (Homo sapiens, UniProt P32519 1-619). The following applies: protein: recombinant; tags: N-terminal GST; dsDNA, one strand shown. The gist of the method:
as §1

The target in another assay is SPI1 (Homo sapiens, UniProt P17947 1-270). Conditions: protein: recombinant; tags: N-terminal GST; dsDNA, one strand shown. The gist of the method:
as §1

A further assay addresses SPIB (Homo sapiens, UniProt Q01892 1-262). The following applies: protein: recombinant; tags: N-terminal GST; dsDNA, one strand shown. The method in brief:
as §1

Another assay concerns the target T5, ELK3 (Homo sapiens, UniProt P41970 1-407).
T5 sequence: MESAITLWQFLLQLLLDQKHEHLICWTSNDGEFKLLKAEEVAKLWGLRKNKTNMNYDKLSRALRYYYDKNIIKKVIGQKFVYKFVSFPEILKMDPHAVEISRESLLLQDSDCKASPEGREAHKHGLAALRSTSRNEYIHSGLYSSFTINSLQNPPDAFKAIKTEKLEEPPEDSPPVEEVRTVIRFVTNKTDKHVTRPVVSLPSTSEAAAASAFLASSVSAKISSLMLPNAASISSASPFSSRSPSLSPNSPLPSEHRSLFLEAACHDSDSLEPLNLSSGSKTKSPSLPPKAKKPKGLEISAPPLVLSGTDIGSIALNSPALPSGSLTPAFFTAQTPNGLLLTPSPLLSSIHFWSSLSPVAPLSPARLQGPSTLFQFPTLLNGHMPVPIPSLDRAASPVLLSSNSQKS
The following applies: protein: recombinant; tags: N-terminal GST; dsDNA, one strand shown. The method in brief:
as §1

A further assay concerns the target T6, FEV (Homo sapiens, UniProt Q99581 1-238).
T6 sequence: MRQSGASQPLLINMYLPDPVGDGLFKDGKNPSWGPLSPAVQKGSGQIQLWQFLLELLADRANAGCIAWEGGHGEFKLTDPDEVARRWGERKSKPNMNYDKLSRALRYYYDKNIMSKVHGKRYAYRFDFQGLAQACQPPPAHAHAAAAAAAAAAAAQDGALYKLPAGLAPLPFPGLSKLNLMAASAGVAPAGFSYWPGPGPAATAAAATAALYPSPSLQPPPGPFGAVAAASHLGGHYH
Conditions: protein: recombinant; tags: N-terminal GST; dsDNA, one strand shown. The method in brief: as §1

In a further assay the target is ETV5 (Homo sapiens, UniProt P41161 1-510). Conditions: protein: recombinant; tags: N-terminal GST; dsDNA, one strand shown. The gist of the method:
as §1

A further assay deals with HSF1 (Homo sapiens, UniProt Q00613 1-529). The following applies: protein: recombinant; tags: N-terminal GST; chain copies: 3; dsDNA, one strand shown. The gist of the method: as §1
Sequence of HSF1 (Q00613 whole entry): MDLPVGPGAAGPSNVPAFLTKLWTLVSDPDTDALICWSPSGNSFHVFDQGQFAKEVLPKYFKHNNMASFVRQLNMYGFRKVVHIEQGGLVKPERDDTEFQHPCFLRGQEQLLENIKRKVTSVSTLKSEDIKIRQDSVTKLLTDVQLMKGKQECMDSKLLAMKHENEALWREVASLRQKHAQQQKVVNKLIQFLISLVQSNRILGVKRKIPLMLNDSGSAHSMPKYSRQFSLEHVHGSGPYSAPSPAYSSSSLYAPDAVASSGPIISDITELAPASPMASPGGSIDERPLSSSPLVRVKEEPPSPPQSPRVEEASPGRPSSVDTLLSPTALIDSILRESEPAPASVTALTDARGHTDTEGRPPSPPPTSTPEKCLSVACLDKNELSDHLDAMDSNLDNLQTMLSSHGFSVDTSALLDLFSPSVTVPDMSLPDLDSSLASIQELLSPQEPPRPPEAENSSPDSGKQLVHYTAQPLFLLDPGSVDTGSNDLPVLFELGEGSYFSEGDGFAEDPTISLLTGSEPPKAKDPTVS
The next assay concerns the target T7, SPIC (Homo sapiens, UniProt Q8N5J4 1-248).
T7 sequence: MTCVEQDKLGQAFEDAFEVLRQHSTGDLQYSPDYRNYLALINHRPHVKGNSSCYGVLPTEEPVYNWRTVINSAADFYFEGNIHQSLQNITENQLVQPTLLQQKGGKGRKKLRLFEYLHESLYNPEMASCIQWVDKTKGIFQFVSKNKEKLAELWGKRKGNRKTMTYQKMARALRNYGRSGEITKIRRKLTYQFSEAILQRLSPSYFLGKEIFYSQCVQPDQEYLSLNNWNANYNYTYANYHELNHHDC
Conditions: protein: recombinant; tags: N-terminal GST; dsDNA, one strand shown. The gist of the method:
as §1

For the next assay, the target named is ELF4 (Homo sapiens, UniProt Q99607 1-663). Conditions: protein: recombinant; tags: N-terminal GST; dsDNA, one strand shown. The method in brief: as §1
Sequence of ELF4 (Q99607 whole entry): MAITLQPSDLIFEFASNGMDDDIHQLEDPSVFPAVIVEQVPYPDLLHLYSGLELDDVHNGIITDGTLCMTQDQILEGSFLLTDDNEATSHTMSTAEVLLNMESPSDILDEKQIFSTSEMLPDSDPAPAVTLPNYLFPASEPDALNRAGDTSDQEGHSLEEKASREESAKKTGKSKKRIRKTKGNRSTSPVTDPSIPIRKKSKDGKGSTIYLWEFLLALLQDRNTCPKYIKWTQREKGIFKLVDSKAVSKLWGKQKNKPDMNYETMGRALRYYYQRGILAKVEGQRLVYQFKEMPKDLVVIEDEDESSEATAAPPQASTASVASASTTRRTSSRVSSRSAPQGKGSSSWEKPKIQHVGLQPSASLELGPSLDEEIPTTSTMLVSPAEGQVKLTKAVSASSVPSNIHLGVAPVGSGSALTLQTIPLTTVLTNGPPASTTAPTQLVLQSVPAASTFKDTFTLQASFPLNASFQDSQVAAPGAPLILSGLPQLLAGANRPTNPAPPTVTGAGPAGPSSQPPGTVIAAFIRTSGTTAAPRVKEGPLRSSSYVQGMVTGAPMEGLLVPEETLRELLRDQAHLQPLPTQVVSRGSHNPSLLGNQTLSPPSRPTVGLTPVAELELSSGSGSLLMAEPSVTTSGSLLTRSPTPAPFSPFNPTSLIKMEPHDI
For a further assay, the target named is T8, ELK4 (Homo sapiens, UniProt P28324-2 1-405).
T8 sequence: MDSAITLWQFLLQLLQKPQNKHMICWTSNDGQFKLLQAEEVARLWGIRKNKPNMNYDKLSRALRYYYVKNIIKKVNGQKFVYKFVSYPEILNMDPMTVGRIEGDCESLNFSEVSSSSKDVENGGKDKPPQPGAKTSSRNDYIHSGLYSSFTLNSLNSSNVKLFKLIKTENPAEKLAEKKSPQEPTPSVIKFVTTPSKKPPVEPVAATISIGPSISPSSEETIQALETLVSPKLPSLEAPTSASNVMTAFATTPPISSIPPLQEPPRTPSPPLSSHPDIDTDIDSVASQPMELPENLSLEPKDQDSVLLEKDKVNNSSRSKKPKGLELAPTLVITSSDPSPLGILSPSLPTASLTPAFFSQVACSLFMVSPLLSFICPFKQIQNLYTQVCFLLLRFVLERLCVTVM
The following applies: protein: recombinant; tags: N-terminal GST; dsDNA, one strand shown. The method in brief: as §1

The target in the next assay is T9, ETV2 (Homo sapiens, UniProt O00321 1-342).
T9 sequence: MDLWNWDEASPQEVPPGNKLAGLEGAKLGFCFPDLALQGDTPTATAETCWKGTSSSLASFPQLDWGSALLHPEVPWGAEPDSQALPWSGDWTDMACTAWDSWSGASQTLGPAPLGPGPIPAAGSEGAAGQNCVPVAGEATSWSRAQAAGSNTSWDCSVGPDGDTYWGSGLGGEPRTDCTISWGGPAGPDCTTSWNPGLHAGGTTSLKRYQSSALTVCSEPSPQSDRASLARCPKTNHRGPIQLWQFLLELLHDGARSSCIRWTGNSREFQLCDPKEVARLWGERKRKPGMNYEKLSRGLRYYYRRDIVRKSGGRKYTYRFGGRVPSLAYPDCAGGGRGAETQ
Conditions: protein: recombinant; tags: N-terminal GST; dsDNA, one strand shown. The method in brief: as §1

The target in another assay is T10, ELF3 (Homo sapiens, UniProt P78545 1-371).
T10 sequence: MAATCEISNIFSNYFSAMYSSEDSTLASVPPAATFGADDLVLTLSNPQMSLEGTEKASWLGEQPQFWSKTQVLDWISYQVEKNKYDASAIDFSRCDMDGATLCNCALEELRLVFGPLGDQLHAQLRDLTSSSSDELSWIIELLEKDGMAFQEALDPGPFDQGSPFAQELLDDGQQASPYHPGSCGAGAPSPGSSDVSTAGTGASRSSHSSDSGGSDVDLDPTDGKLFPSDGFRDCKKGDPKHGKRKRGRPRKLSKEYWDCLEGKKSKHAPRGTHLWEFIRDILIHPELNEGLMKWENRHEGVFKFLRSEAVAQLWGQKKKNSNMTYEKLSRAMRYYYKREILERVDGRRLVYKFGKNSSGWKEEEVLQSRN
The following applies: protein: recombinant; tags: N-terminal GST; dsDNA, one strand shown. The method in brief: as §1

The next assay deals with CRX (Homo sapiens, UniProt O43186 1-299). Conditions: protein: recombinant; tags: N-terminal GST; dsDNA, one strand shown. The method in brief:
as §1

The target in the next assay is ETV1 (Homo sapiens, UniProt P50549 1-477). Conditions: protein: recombinant; tags: N-terminal GST; dsDNA, one strand shown. The method in brief:
as §1

Sequence of ETV5 (P41161 whole entry): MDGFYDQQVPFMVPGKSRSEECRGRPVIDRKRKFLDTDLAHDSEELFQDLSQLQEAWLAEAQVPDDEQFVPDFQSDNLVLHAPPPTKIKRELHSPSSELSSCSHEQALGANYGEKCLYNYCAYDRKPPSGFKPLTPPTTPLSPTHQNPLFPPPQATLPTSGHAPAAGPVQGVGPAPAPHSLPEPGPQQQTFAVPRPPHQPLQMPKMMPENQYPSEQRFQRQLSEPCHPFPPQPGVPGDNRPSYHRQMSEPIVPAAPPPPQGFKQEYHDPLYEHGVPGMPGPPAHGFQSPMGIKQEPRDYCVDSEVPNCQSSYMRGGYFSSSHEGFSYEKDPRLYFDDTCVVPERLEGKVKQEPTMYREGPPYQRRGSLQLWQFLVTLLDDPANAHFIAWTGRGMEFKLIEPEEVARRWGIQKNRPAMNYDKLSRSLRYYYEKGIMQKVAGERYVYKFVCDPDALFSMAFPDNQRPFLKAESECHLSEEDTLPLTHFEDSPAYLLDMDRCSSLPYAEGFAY
Sequence of SPIB (Q01892 whole entry): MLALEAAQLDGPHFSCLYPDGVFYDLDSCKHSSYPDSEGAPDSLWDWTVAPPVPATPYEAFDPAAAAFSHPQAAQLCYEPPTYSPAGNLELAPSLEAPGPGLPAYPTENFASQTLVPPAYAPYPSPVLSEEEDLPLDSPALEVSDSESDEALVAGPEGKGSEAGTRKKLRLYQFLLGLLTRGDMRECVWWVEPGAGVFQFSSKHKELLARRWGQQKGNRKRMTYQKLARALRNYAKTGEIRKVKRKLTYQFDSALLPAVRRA
Sequence of ELF1 (P32519 whole entry): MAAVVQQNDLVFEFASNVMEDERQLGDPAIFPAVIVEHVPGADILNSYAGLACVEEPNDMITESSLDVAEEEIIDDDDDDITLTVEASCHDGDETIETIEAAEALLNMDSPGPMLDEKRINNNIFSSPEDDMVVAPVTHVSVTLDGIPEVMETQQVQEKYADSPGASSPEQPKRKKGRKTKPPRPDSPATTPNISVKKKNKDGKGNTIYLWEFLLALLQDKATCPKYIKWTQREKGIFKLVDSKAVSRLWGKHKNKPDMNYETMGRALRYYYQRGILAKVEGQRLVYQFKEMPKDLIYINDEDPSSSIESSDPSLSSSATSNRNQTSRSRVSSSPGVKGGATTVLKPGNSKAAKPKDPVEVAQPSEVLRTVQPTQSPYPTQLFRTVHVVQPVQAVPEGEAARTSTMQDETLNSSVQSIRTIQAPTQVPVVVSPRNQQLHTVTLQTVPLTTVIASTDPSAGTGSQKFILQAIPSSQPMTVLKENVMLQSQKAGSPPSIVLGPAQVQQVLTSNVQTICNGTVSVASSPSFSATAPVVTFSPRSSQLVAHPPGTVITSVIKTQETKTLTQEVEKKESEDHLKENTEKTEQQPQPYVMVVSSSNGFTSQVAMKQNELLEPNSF
Sequence of ETV1 (P50549 whole entry): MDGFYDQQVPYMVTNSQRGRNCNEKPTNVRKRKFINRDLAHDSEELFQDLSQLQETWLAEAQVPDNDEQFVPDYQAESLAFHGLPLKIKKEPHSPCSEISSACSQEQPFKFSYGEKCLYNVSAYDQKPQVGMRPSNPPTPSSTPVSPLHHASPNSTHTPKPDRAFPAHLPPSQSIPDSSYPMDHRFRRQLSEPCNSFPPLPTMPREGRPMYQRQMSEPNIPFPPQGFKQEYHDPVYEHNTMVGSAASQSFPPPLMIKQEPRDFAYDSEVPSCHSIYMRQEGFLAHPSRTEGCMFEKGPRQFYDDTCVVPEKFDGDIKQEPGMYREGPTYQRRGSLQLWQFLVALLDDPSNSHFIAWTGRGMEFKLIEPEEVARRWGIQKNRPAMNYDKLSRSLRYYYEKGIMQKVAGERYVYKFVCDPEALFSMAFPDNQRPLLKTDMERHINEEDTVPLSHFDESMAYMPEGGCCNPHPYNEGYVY
Sequence of CRX (O43186 whole entry): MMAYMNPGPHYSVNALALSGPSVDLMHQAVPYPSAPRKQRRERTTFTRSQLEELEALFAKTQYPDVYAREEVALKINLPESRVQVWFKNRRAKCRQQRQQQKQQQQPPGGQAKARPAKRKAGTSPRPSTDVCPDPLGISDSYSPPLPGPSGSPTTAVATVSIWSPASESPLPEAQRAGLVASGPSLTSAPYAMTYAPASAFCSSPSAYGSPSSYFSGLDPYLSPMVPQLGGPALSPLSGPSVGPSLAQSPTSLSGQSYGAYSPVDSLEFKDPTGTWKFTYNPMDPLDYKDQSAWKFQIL

As to TAACGA, the binding signal is 1.09 fold enrichment (6-mer frequency, TF over GST control) with FLI1; 1.04 fold enrichment (6-mer frequency, TF over GST control) with ELK1; 1.07 fold enrichment (6-mer frequency, TF over GST control) with GABPA; 1.08 fold enrichment (6-mer frequency, TF over GST control) with ERG; 1.03 fold enrichment (6-mer frequency, TF over GST control) in the assay with ELF1; 1.06 fold enrichment (6-mer frequency, TF over GST control) with SPI1. The binding signal in the assay with SPIB is 1.1 fold enrichment (6-mer frequency, TF over GST control); with ELK3, 1.03 fold enrichment (6-mer frequency, TF over GST control); with FEV it was 1.08 fold enrichment (6-mer frequency, TF over GST control); with ETV5, 1.06 fold enrichment (6-mer frequency, TF over GST control); with HSF1, 1.23 fold enrichment (6-mer frequency, TF over GST control); with SPIC, 1.1 fold enrichment (6-mer frequency, TF over GST control). Also, the binding signal is 1.12 fold enrichment (6-mer frequency, TF over GST control) in the assay with ELF4; 1.09 fold enrichment (6-mer frequency, TF over GST control) in the assay with ELK4; 1.04 fold enrichment (6-mer frequency, TF over GST control) with ETV2; 1.02 fold enrichment (6-mer frequency, TF over GST control) with ELF3; 1.57 fold enrichment (6-mer frequency, TF over GST control) in the assay with CRX; 1.08 fold enrichment (6-mer frequency, TF over GST control) in the assay with ETV1.
